VACV Venus inh – inhibitors of vaccinia virus (Venus reporter); hit rate 0.46% among 330,000; AID 720580; Potency, µM (top dose mostly 36.5 µM), actives largely listed as inhibitors; Vaccinia virus Venus reporter expression, fluorescence; calls by dose curve; tested in A549 cells; note: nearly all actives have a fitted effect of over 30% in size
HCV inhibitor – blocks hepatitis C virus | Huh7.5.1 HCVcc-Cre infection, luciferase reporter, 44 h | Potency, µM (series often up to 41.8 µM), most hits filed as inhibitors | hit rate 3.4% among 340,000 | AID 651820
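Seed cells (1,000/well) for 4 h; treat with compound and infect with HCVcc-Cre, moi about 0.5. Incubate 44 h, then detect luciferase activity.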
Vaccinia mCherry – vaccinia inhibition (mCherry reporter); Vaccinia virus mCherry reporter infection, fluorescence; Potency, µM (highest dose often 36.5 µM), most hits filed as inhibitors; hit rate 0.63% among 310,000; AID 720579; calls by dose curve; tested in A549 cells; note: nearly all actives have a fitted effect of over 35% in size
NS1 function inh – blocks influenza NS1 protein function; Potency, µM (top dose mostly 46.1 µM); hit rate 0.4% among 270,000; calls by dose curve; note: actives are rising curves; nearly all actives have a fitted effect of over 50% in size
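OD600 was taken as the measure of yeast growth restored by compound in an NS1-expressing S. cerevisiae strain. Cells had been washed out of glucose medium and diluted 1:100 into galactose -URA medium, pH 6.0.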
Pf growth 48h – P. falciparum growth inhibition at 48 hours (one generation); hit rate 5.9% among 310,000; P. falciparum luciferase growth in erythrocytes, 48 h; Potency, µM (highest dose often 28.7 µM), usual class: inhibitors
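Read-out is firefly luciferase luminescence from an integrated reporter in P. falciparum, so falling signal marks reduced parasite growth. Infected erythrocytes were at 2% hematocrit and 0.1% parasitemia (final) in Albumax-supplemented RPMI 1640.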
Pf growth 96h – P. falciparum growth inhibition at 96 hour, primary screen for plastid delayed-death inhibitors; Potency, µM (series often up to 28.7 µM), hits mostly inhibitors; P. falciparum luciferase reporter growth, 96 h; hit rate 6.9% among 320,000
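Delayed-death screen, second-generation endpoint: infected erythrocytes, 2% hematocrit, 0.05% parasitemia final; 96 hours at 37 C, 5% CO2; luciferase detection reagent; luminescence decrease equals reduced growth.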
Large screens that a line does not name were inactive. The list is not random: actives were taken first. Their share in the collection is about 11%. Unless noted, calls come from the whole dose curve; as a rule, active = well fitted inhibition curve with a large enough effect; inconclusive = small, poorly fitted or top-dose-only effect, or another doubt; inactive = no such curve, though single readings can be large or run the other way.

Oc1ccccc1-c1nc2ccccc2nc1-c1ccccc1	Pf growth 48h 15µM, Pf growth 96h inconclusive
CC1Oc2ccccc2C(=O)N(CC(=O)c2ccc3c(c2)OCCO3)C1=O (stereo not given)	none (no result: VACV Venus inh, Vaccinia mCherry)
Cn1c(SCCc2ccc([N+](=O)[O-])cc2)nccc1=O	none (no result: NS1 function inh, Pf growth 48h, Pf growth 96h)
Cc1cc(C)c(NC(=O)CNC(=O)COC(=O)CNC(=O)c2ccc(Cl)cc2Cl)c(C)c1	none (no result: NS1 function inh)
Cn1ccnc1SCC(=O)Nc1cccc([N+](=O)[O-])c1	none (no result: NS1 function inh)
Cc1ccc(C(C)NC(=S)NC2CCCCC2)cc1C (stereo not given)	Pf growth 48h 10µM, Pf growth 96h 10µM (no result: VACV Venus inh, HCV inhibitor, Vaccinia mCherry)
Cc1ccccc1C(=O)NC1CCN(Cc2nnnn2Cc2ccc(F)cc2)CC1	Pf growth 48h inconclusive (no result: VACV Venus inh, Vaccinia mCherry)
CC1CN(Cc2c(O)ccc3c2oc(=O)c2ccccc23)CC(C)O1 (stereo not given)	HCV inhibitor inconclusive, Pf growth 48h 6.6µM, Pf growth 96h 2.3µM (no result: VACV Venus inh, Vaccinia mCherry)
CC(C)(C)OC(=O)NCc1ccc(NC(=O)c2nc[nH]c2C(=O)N[C@@H](Cc2ccccc2)C(=O)OCc2ccccc2)cc1	NS1 function inh inconclusive, Pf growth 48h 8.28µM, Pf growth 96h 4.15µM
COC(=O)CSc1nc2sc3c(c2c(=O)n1-c1ccccc1)CCN(C)C3	HCV inhibitor inconclusive, Pf growth 48h inconclusive (no result: Pf growth 96h)
C#Cc1ccc([C@@H]2C=C(C(=O)OCC=C)O[C@H](OCC)[C@H]2CCCO)cc1	Pf growth 48h inconclusive, Pf growth 96h 2.3µM
Cc1ccc(NC(=S)NC2CCCC2)cc1C	none
COc1ccc(C(CC(=O)Nc2nccs2)C(C)C)cc1 (stereo not given)	Pf growth 48h inconclusive, Pf growth 96h 13.1µM
Cc1cccc(N2CC(C(=O)NCc3ccco3)CC2=O)c1C (stereo not given)	none (no result: VACV Venus inh, Vaccinia mCherry, NS1 function inh)
O=C(Cn1cnc(S(=O)(=O)N2CCCC2)c1)Nc1cccc(Br)c1	Pf growth 96h 11.7µM
C#CCOCCOCCOCCNc1nc(N2CCN(C(=O)Cn3cc(CCCCN)nn3)CC2)nc(N2CCN(C(=O)Cn3cc(CCCCN)nn3)CC2)n1	HCV inhibitor inconclusive
O=C(CN1CCOCC1)NCCc1ccccc1	Pf growth 96h 10µM
COc1cccc(-c2csc(N3CCN(S(=O)(=O)c4ccc(F)cc4)CC3)n2)c1	Pf growth 48h inconclusive
COc1ccc(-c2[nH]ncc2CN(C)CCCN2CCOCC2)cc1F	Pf growth 96h inconclusive
CC[C@@]12C(=O)N(c3cccc(Br)c3)C(=O)N1[C@H](c1ccc(Cl)cc1)[C@@H]1C(=O)N(C3CCCCC3)C(=O)[C@@H]12	Pf growth 48h inconclusive, Pf growth 96h 8.28µM
N#Cc1ccc(NC(=O)Cn2cnc(S(=O)(=O)N3CCc4ccccc43)c2)cc1	Pf growth 96h 11.7µM (no result: VACV Venus inh, Vaccinia mCherry)
Cc1ccc(Sc2ncccc2C(=O)NCc2cc([N+](=O)[O-])ccc2O)c(C)c1	Pf growth 96h inconclusive (no result: VACV Venus inh, Vaccinia mCherry)
COc1cc(C2C3=C(CCCC3=O)Nc3[nH]n(-c4ccccc4)c(=O)c32)cc(OC)c1OC (stereo not given)	Pf growth 96h inconclusive (no result: NS1 function inh)
Oc1c(CNc2ccccc2)cc(COCc2ccccc2)c2cccnc12	Pf growth 48h 1.17µM, Pf growth 96h 3.29µM (no result: VACV Venus inh, HCV inhibitor, Vaccinia mCherry, NS1 function inh)
COC(=O)C1=C(C)N(Cc2ccccc2)C(=NCC(C)C)N[C@H]1c1ccc(Br)cc1	Pf growth 48h inconclusive (no result: VACV Venus inh, HCV inhibitor, Vaccinia mCherry)
Oc1ccccc1/C=N/n1c2ccccc2c2ccccc21	HCV inhibitor inconclusive, Pf growth 48h inconclusive, Pf growth 96h 2.62µM
CC(C)(C)C1c2[nH]c3ccccc3c2CCN1CCCn1cccn1 (stereo not given)	Pf growth 48h inconclusive, Pf growth 96h 5.9µM

From PubChem BioAssay
